Screens (PubChem)
Sampled rows, rich in hits. Any-hit rate of the full collection: about 7.2%.
Luciferase inh = blocks purified firefly luciferase enzyme activity; P08659; purified P. pyralis luciferase, luminescence, biochemical; Potency, µM (titrated, usually from 115 µM), most hits filed as inhibitors; 76,000 compounds, 2.5% hits; also: nearly all actives have a fitted effect of over 65% in size
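Inhibitors were tested against purified firefly luciferase in a biochemical, low-substrate format (both substrates at 10uM) and luminescence measured with a CCD imager.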
SNCA expr inhib = inhibitors of alpha-synuclein (SNCA) gene expression; Potency, µM (top dose mostly 57.2 µM), most hits filed as inhibitors; HEK-293 SNCA-luciferase knock-in, luminescence, 24 h; 140,000 compounds, 0.17% hits; also: nearly all actives have a fitted effect of over 45% in size
hNpr1 antagonist = human Npr1 receptor antagonism; Potency, µM (highest dose often 46.3 µM), most hits filed as inhibitors; HEK293 hNpr1 GloSensor cGMP, ANP-stimulated luminescence; 76,000 compounds, 1.6% hits; AID 1347048; calls by dose curve; also: nearly all actives have a fitted effect of over 60% in size
Target sequence (P16066 whole entry, looked up): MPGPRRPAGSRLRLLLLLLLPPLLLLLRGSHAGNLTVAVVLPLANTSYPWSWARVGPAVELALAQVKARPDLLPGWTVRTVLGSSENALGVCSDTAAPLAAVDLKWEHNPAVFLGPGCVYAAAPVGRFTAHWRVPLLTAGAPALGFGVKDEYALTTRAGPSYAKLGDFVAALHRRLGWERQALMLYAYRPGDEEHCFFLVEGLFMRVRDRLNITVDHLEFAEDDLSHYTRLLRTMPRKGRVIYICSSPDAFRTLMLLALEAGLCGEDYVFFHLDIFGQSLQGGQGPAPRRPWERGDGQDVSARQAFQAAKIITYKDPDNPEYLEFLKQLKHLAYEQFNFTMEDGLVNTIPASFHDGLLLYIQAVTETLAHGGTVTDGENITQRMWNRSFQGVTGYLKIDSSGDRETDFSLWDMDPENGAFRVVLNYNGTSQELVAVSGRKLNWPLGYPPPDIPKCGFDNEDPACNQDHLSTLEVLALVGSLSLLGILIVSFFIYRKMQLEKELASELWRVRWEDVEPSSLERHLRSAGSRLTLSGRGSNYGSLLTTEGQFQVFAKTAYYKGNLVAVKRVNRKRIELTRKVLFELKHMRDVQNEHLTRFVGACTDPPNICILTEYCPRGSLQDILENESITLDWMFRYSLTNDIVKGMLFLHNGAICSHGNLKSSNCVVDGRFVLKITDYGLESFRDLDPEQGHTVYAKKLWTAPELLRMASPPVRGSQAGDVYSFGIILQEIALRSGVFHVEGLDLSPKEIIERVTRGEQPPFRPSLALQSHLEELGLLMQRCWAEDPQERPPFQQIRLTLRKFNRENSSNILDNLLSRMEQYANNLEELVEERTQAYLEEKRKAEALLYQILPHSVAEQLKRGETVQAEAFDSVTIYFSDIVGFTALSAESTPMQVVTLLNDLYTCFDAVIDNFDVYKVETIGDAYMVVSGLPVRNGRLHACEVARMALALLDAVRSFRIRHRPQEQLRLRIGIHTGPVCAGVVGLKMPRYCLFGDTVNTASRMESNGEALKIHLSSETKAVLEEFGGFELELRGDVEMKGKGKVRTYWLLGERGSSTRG
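HEK293 cells stably expressing human Npr1 and cGMP GloSensor pGS-40F, loaded 2 h with 2% GloSensor reagent, given compound 30 min at room temperature. Luminescence read before and 20 min after 0.1 nM hNppA.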
HEK293 tox = kills HEK 293 cells. 94,000 compounds, 6.6% hits. Potency, µM (doses to about 115 µM), actives largely listed as inhibitors. AID 1345083. HEK 293 viability, ATP luminescence (CellTiter-Glo), 48-72 h; also: nearly all actives have a fitted effect of over 60% in size
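Pintool-delivered compounds were incubated with HEK 293 cells (250 cells/well) at 37 degree Celsius for 48 or 72 hr. ATP-dependent luminescence (CellTiter-Glo) then reported remaining viable cells.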
HEK293 viab = reduces viability of HEK-293 SNCA reporter cells; HEK-293-SNCA-luc viability, GF-AFC fluorescence, 24 h; Potency, µM (highest dose often 57.1 µM), actives largely listed as cytotoxic; 150,000 compounds, 0.12% hits; AID 1671193; also: nearly all actives have a fitted effect of over 30% in size
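Cytotoxicity counterscreen: after 24 h compound treatment of genome-edited SNCA-luciferase HEK-293 cells, live-cell protease substrate GF-AFC read by fluorescence after 30 min; activity scaled between DMSO (0%) and medium-only (-100%), curves Hill-fitted.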
3T3 cytotox = cytotoxic compounds in NIH 3T3 cells; NIH 3T3 viability, CellTiter-Glo ATP luminescence, 48-72 h; Potency, µM (highest dose often 96.7 µM), hits mostly inhibitors; 94,000 compounds, 4.3% hits; AID 1345082; also: nearly all actives have a fitted effect of over 55% in size
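Mouse fibroblast NIH 3T3 cells, 400 per well, received compound via pintool and were incubated for 48 or 72 hr prior to CellTiter-Glo ATP luminescence measurement.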
Hits are given with their value; - = inactive; ? = inconclusive; . = no result given; [ ] = remark or other dose. Unless noted, calls follow the shape of the dose curve; as a rule, active = well fitted curve in the direction sought with a large enough effect; inconclusive = small, poorly fitted or top-dose-only effect, or another doubt; inactive = no such curve, though single readings can be large; an effect the other way counts as inactive or inconclusive.

SMILES	Luciferase inh	SNCA expr inhib	hNpr1 antagonist	HEK293 tox	HEK293 viab	3T3 cytotox
COc1ccc(CN2Cc3cc(NC(=O)c4c(F)cccc4F)ccc3OCC2=O)c(OC)c1	-	-	-	?	-	?
Cn1cc(CN2CCN(C(=O)c3c[nH]c4ccccc34)CC2)ccc1=O	32µM	-	-	-	-	-
COc1ccc(C2=NOC3(CCCN([S+](=O)([O-])c4cccc(OC)c4)C3)C2)cc1 (stereo unspecified)	.	-	.	?	-	-
C[S+](=O)([O-])N1CC2(CCN(Cc3c[nH]c4ccccc34)CC2)Cc2ccccc21	.	-	.	44.7µM	-	25.1µM
COc1ccc(-c2ccnc(N[C@H]3CO[C@H]4[C@@H]3OC[C@@H]4NC(=O)Nc3cccc(C(F)(F)F)c3)n2)cc1	-	-	-	39.8µM	-	39.8µM
Cc1ccc(NC(=O)N2Cc3[nH]cnc3C[C@H]2c2nc(-c3cccc([N+](=O)[O-])c3)no2)cc1	-	-	-	?	-	?
CN1CCN(c2ccc3ncc(Nc4cccc(C(F)(F)F)c4)n3n2)CC1	-	-	-	100µM	-	?
CC(C)N1CC(C(=O)NCc2cccc(Cl)c2)NC1=O (stereo unspecified)	.	-	.	-	-[12.5 µM]	-
CC(=O)N(C1CC1)C1CCOC2(CCN(C(=O)c3ccco3)CC2)C1 (stereo unspecified)	.	-	.	-	-	-
Cn1ncc2c(C(=O)NCc3ccccc3)cc(-c3cccc(F)c3)nc21	.	.	.	39.8µM	.	?
Cc1nnc(-c2cc(-c3cccnc3)ccn2)n1C1CCCCC1	-	-	-	-	-	89µM
Cc1ccc(C(=O)N2CCC(n3cc(-c4nc(-c5ccccc5)no4)nn3)CC2)cc1	-	-	-	?	-	-
Cc1nnc(-c2cc(-c3ccc(N4CCOCC4)cc3)ccn2)n1C1CCCCC1	?	-	-	79µM	-	?
CCS(=O)(=O)N1CCCC(c2nc(-c3ccccc3)no2)CCNC(=O)CC1 (stereo unspecified)	-	-	-	-	-	-
COc1ccccc1OCCNC(=O)c1ccc2c(c1)C(O)CCCCCN2C (stereo unspecified)	-	?	-	?	-	?
Cc1ccc(C(=O)N2CCC(n3cc(-c4nc(-c5ccccc5)no4)nn3)C2)cc1C (stereo unspecified)	32µM	-	2µM	45µM	-	?
Cc1noc(-c2ccccc2Cl)c1C(=O)NCCCc1ccccc1	-	-	-	45µM	-	?
O=C(O)C1(Oc2ccc3ncccc3c2)CCN(c2cnccn2)CC1	-	-	-	-	-	-
CCN1c2cc(C(=O)Nc3cccc(F)c3)ccc2C(=O)N2CCCC21 (stereo unspecified)	-	-	-	?	-[12.5 µM]	?
Cc1nn2c(c1-c1ccccc1C(C)C)N(Cc1ccc(F)cc1)CCC2	-	?	-	50.1µM	-	28.2µM
COc1ccccc1C(=O)N1CCC2(CCCCO2)CC1	-	-	-	-	-	-
CC1=C[C@@H](CNC(=O)CCCC(=O)O)[C@H](C(C)C)C[C@H]1Cc1nc2c(C)cccc2[nH]1	-	-	-	-	-	-
O=C(NCc1nnc2ccc(-c3ccccc3)nn12)c1ccoc1	-	?	-	-	-	-
CC(C)C[C@@H]1N[C@H](C(=O)NCc2ccccc2)Cc2c[nH]c3cccc1c23	-	-	-	35µM	?	32µM
Cc1cc(C(=O)N2CCCC2c2nc(CCOCC3CCCC3)no2)nn1C (stereo unspecified)	-	-	-	-	-	-
SMILES	Luciferase inh	SNCA expr inhib	hNpr1 antagonist	HEK293 tox	HEK293 viab	3T3 cytotox
Cc1ccc2nc([C@H]3CCN(Cc4ccccn4)C3)[nH]c2c1	40µM	-	-	50µM	-	?
COc1ccc(C(=O)Nc2nc3c(s2)C[C@@H]2[C@](C)(CO)[C@H](O)CC[C@@]2(C)[C@@H]3CC(=O)N2CCC(C)CC2)cc1	-	-	-	?	?	17.8µM
CC(=O)Nc1ccc(C(=O)N2CCN(C3CCNCC3)C(=O)C2)cc1	.	-	.	-	-	-
Cc1ccc(CC(=O)N2[C@@H]3CC[C@H]2CC(NC(=O)c2ccncc2)C3)cc1 (stereo partly specified)	-	-	-	-	-	-
CN1CCCN(C[C@@H]2CN(C(=O)C3(Cn4cccn4)CC3)C[C@@H]2CO)CC1	-	-	-	-	-	-
O=C(NCc1cccnc1)c1cc(CN2CCC(Cc3ccccc3)CC2)on1	-	-	-	-	-	31.6µM
COc1ccc(CNC(=O)[C@@H]2Cc3c[nH]c4cccc(c34)[C@H](CC(C)C)N2)cc1	-	?	-	79µM	?	45µM
CCCCc1cc(C[C@H]2CNCC[C@H]2CC(=O)N(C)Cc2ccccc2)no1	-	?	-	100µM	-	?
O=C(NCCc1ccccc1)C1CCCN(c2nccc(Nc3ccccc3F)n2)C1 (stereo unspecified)	.	?	.	?	-[12.5 µM]	22.4µM
CN(C)CCNC(=O)c1cc2n(n1)CCCN(C(=O)[C@@H]1CCCN1)C2	-	-	-	-	-	-
O=C(NCc1ccccn1)C1CCN(C(=O)c2ncn3c2COC(c2ccc(F)cc2)C3)CC1 (stereo unspecified)	35µM	-	-	-	-	-
CCNC(=O)N1CCCCCCNC(=O)[C@@H]2C[C@@H](c3nc(Cc4ccccc4)no3)C[C@@H]21	-	-	-	-	-	-
CCOc1ccc(-c2cc3c(=O)n(CCNC(=O)c4cccc(Cl)c4)ccn3n2)cc1	?	-	-	-	-	-
COc1ccc2nc3n(c2c1)[C@@H](CNCC(C)(C)C)COC3	-	-	-	?	-	32µM
COc1ccc(-c2ccc3ncc(Nc4ccccc4F)n3n2)cc1OC	-	-	-	44.7µM	-	35.5µM
CCOc1ccccc1C(=O)N1CCC[C@H]1c1nc(-c2ccc(F)cc2)no1	-	-	-	35µM	-	?
CCn1nc(CC(C)C)cc1C(=O)N(C)Cc1cccc(-n2cccn2)c1	-	-	-	50.1µM	-	?
CN1CCN(c2ccc3ncc(Nc4ccccc4F)n3n2)CC1	-	-	-	112µM	-	?
CN(Cc1ccccc1)C(=O)C[C@@H]1CCNC[C@@H]1Cc1cc(-c2ccccc2)on1	-	-	-	25.1µM	-	10µM
CC(C)n1cnnc1CC1CCCN(S(=O)(=O)c2ccc3c(c2)C(C)(C)C(=O)N3)C1 (stereo unspecified)	-	-	-	-	-	-
COc1ccc(CCN(C)C(=O)CC(c2cccc(F)c2)c2cn(C)c3ccccc23)cc1OC (stereo unspecified)	-	-	-	40µM	-	?
Cn1ccc2c(C(=O)NCc3cccnc3)nc(-c3cnn(Cc4ccccc4)c3)cc21	-	-	-	63µM	-	?
Cc1cccc(CC(=O)N2CCCN(S(C)(=O)=O)c3ccccc32)c1	-	-	-	-	-	40µM
COc1cccc(-c2ccc(CN3CCCC(NC(=O)C4CC4)C3)cc2)c1 (stereo unspecified)	.	.	.	35.5µM	.	?
O=C(C1CC1)N1CCC2(CC1)CN(c1ccccc1)C2=O	-	-	-	-	-	-
